Our source for the Potency values is PubChem BioAssay AID489008 (National Center for Advancing Translational Sciences (NCATS), 2010).

Inconclusive results are not listed. The source made the active and inactive calls. The call rests on the fitted dose curve; in most records, active means well fitted inhibition curve with a large enough effect; inconclusive means small, poorly fitted or top-dose-only effect; inactive means flat fitted curve, though single readings scatter.
Potency means the concentration at half of the fitted maximal effect.

The assay deals with Ferritin light chain (Equus caballus) (UniProt P02791). Nature of the assay: Confirmation Assay for Identification of Novel General Anesthetics. Further: nearly all actives have a fitted effect of over 40% in size. The following applies: apoferritin 1-aminoanthracene fluorescence displacement. Summed up: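 Horse apoferritin (10 uM) pre-loaded with 1-AMA (50% saturated, PBS) exposed to compounds 10 min at room temperature; loss of 1-AMA fluorescence (380/535 nm) scaled between free and bound ligand, curves fitted with Hill equation.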
Ferritin light chain (Equus caballus), sequence (P02791 2-175 limits assumed): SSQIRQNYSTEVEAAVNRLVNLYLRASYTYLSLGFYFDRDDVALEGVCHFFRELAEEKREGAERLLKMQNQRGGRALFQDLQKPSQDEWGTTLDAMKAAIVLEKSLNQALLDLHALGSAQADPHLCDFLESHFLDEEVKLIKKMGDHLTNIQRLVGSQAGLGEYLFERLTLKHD
As to `c1cnc(NC2CCCCCC2)nc1`, the Potency is 15.8 µM (active). As for `O=C(CCc1ccccc1)Nc1cc(Cl)ccc1O`, the Potency is 6.31 µM (active). For the compound `O=C(CSC(=S)N1CCCCC1)c1ccccc1`, the Potency is 15.8 µM (active). The same measure for `Nc1nc(SCc2ccc(Cl)cc2)ns1`: 12.6 µM (active); for `O=C(COC(=O)c1cccs1)NCC1CCCCC1`: 20 µM (active); for `COc1ccc(/C=N/NC(=O)CC(=O)NC2CCCCC2)cc1`: 6.31 µM (active).

Consider `Cc1ncsc1CCOC(=O)C12CC3CC(CC(C3)C1)C2`, for which the Potency was 15.8 µM (active). The same measure for `Cc1ccc(Cl)cc1NC(=O)C1COc2ccccc2O1` (stereo not drawn): 20 µM (active); for `Nc1nnc(COc2cccc(C(F)(F)F)c2)s1`: 15.8 µM (active). On to `Cc1cc(C)cc(C(=O)N2CCCCCC2)c1`, for which the Potency was 20 µM (active).

On to `CCN(CC)CC(=O)Nc1c(C)cc(C(C)(C)C)cc1C`, for which the Potency was 12.6 µM (active). The figure for `Cc1ccc(O)c(N=Nc2ccccc2)n1` is 22.4 µM (active); for `Oc1ccc(NCc2cccc(OCc3ccccc3)c2)cc1` it is 15.8 µM (active). The figure for `CCN1C(=O)N(c2cccc3ccccc23)C(C)=CC1(C)C` is 14.1 µM (active); for `CCN(CC)C(=S)SCC(=O)c1ccc(F)cc1` it is 15.8 µM (active).

As for `Cc1ccc(NC(C)c2cc(Cl)ccc2O)cc1` (stereo not drawn), the Potency is 17.8 µM (active). The same measure for `Cc1ccccc1NCc1ccccc1O`: 15.8 µM (active); for `CCCNC(=O)OCCC12CC3CC(CC(C3)C1)C2`: 7.08 µM (active). The same measure for `Cc1ccccc1OCC(=O)N1CCCCCCC1`: 7.94 µM (active); for `Nc1cc(C(F)(F)F)ccc1Nc1ccccc1`: 25.1 µM (active); for `O=S(=O)(Nc1ccc2c(c1)CCC2)c1cccs1`: 17.8 µM (active). As for `O=S(=O)(Nc1cnc2ccccc2c1)N1CCCCCC1`, the Potency was 28.2 µM (active). The same measure for `O=[N+]([O-])c1ccc(CNc2ccc(Cl)cc2)s1`: 22.4 µM (active). The same measure for `CC(C)(Nc1ccccc1)C(=O)c1ccccc1`: 12.6 µM (active); for `O=C(Cn1nc(-c2ccccc2)ccc1=O)NCc1ccc(F)cc1`: 6.31 µM (active). The same measure for `Clc1ccc(NCc2ccsc2)cc1`: 25.1 µM (active); for `Cc1csc(Nc2ccccc2)n1`: 35.5 µM (active). `Cc1ccc(OCc2cc(C(=O)N3CCCCCCC3)no2)cc1C`: the Potency was 22.4 µM (active). The same measure for `Cc1ccc(-c2ccc(=O)n(CC(=O)NCCc3ccccc3)n2)cc1`: 6.31 µM (active); for `COCCCNC(=O)Cn1nc(-c2ccc(C)cc2)ccc1=O`: 14.1 µM (active).

As to `O=C(COC(=O)c1cccs1)NC12CC3CC(CC(C3)C1)C2`, the Potency was 11.2 µM (active).

As to `Cc1cc(C(F)(F)F)n(-c2ccc(N)cc2)n1`, the Potency was 17.8 µM (active).

In the case of `Cc1csc(OCC(=O)Nc2ccc(C)c(C)c2)n1`, the Potency was 17.8 µM (active). The figure for `O=C1C2CC=CCC2C(=O)N1Cc1ccccc1Cl` (stereo not drawn) is 7.94 µM (active). The same measure for `O=S(N1CCc2ccccc21)C12CC3CC(CC(C3)C1)C2` (stereo not drawn): 12.6 µM (active); for `O=C(c1csc2ccccc12)N1CCCCCC1`: 31.6 µM (active).

As for `Cc1cccc(NC(=O)N2CCCCCC2)c1`, the Potency was 11.2 µM (active). The same measure for `CCc1ccc(NC(=S)N2CCCCCCC2)cc1`: 14.1 µM (active).
